Data published in the supplement of paper PMC11732987, “Enantioselective OTUD7B fragment discovery through chemoproteomics screening and high-throughput optimisation” (Communications Chemistry, 2025).

Key:
Assay in all cases: log2 ratio of Biotin-Ahx-Ub-VS probe labelling (fragment/DMSO); higher = less target engagement (more negative = stronger competition), active = hit call of the paper (q ≤ 0.05, log2 ratio ≤ -1)
Details in all cases: compound concentration: 200 uM; treatment time: 3 h
USP34 = USP34 (UniProt Q70CQ2)
Outline: (§1)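 Values give the average log2 ratio of fragment to vehicle, assessed by unpaired t-test on global-median-normalised Spectronaut label-free quantities. Proteins needed ≥2 unique peptides. HEK293T lysate (495 µg per sample) was treated in triplicate with fragment at 200 µM or vehicle for 3 h and then with Biotin-Ahx-Ub-VS at 0.5 µM final for 1 h. Labelled DUBs were NeutrAvidin-enriched, digested and run by diaPASEF LC-MS/MS.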

USP36 = target: T1, USP36 (UniProt Q9P275)
T1 sequence (whole entry): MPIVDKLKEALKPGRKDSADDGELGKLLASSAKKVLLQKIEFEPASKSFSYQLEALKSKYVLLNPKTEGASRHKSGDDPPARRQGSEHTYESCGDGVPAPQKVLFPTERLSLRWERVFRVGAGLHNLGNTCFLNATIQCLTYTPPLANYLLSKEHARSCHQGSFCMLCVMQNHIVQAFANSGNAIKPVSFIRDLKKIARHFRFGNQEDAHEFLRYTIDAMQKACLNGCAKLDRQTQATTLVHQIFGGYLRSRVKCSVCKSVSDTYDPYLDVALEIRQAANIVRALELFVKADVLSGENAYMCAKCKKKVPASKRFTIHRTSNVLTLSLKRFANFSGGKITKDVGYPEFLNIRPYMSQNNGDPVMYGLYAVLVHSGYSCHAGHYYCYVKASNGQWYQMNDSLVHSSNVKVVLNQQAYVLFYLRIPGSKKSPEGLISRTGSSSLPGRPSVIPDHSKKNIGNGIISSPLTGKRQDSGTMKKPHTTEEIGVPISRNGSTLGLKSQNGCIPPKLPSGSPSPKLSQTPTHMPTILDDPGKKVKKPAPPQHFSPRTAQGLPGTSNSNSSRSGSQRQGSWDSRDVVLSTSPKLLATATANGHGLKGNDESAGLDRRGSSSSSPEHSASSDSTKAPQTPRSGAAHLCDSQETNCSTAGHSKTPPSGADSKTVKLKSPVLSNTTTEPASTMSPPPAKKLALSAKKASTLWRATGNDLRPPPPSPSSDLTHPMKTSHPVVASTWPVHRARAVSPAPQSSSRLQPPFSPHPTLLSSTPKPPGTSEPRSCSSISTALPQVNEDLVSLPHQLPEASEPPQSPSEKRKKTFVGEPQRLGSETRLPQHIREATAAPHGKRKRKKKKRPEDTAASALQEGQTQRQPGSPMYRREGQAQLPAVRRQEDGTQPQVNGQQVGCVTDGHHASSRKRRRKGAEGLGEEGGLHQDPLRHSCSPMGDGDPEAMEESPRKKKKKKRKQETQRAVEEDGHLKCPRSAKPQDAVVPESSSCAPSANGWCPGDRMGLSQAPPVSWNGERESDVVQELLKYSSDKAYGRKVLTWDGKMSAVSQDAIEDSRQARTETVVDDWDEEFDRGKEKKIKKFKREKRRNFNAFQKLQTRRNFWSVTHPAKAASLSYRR
Outline: as §1

USP38 = target: T2, USP38 (UniProt Q8NB14)
T2 sequence (whole entry): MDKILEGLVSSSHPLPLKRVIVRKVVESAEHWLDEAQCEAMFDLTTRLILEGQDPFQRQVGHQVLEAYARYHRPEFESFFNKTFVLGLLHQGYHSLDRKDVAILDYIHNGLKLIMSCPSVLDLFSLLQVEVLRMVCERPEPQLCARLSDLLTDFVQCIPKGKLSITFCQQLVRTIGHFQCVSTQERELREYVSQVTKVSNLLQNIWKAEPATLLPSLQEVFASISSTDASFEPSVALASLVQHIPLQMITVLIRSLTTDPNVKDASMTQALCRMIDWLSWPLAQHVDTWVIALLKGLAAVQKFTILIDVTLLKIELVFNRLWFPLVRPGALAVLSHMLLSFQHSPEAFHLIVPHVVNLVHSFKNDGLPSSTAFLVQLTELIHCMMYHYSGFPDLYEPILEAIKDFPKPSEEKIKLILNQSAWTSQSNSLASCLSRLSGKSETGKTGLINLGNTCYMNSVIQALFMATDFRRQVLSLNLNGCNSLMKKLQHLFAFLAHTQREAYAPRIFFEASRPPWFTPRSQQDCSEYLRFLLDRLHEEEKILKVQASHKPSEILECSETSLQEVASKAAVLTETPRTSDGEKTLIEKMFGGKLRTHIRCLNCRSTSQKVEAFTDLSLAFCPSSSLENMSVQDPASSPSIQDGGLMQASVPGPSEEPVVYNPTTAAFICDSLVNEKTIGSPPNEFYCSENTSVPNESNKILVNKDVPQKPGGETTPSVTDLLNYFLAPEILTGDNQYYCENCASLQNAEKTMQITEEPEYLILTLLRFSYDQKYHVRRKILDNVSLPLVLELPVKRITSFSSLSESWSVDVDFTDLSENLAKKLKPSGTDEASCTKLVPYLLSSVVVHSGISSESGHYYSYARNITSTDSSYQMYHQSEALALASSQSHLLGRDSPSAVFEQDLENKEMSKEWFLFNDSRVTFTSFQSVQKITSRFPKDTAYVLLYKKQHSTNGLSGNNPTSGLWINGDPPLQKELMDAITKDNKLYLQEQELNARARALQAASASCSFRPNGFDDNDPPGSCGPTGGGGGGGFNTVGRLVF
Outline: as §1

USP39 = target: T3, USP39 (UniProt Q53GS9)
T3 sequence (whole entry): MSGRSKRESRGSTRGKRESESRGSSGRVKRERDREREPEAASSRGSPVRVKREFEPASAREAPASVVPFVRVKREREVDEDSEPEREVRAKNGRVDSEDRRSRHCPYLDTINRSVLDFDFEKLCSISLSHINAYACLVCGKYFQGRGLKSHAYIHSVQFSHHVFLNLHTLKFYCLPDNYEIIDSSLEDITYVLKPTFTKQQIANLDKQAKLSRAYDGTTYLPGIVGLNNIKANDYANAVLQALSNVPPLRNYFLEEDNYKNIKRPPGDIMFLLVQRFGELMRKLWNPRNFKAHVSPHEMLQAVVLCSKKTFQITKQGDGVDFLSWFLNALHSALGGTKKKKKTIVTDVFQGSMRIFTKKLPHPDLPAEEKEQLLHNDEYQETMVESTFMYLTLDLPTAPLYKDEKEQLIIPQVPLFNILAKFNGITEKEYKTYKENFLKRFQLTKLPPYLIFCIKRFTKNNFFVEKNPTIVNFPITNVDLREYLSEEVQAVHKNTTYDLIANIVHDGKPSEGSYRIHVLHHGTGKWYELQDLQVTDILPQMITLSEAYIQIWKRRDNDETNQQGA
Outline: as §1

USP4 = target: T4, USP4 (UniProt Q13107)
T4 sequence (whole entry): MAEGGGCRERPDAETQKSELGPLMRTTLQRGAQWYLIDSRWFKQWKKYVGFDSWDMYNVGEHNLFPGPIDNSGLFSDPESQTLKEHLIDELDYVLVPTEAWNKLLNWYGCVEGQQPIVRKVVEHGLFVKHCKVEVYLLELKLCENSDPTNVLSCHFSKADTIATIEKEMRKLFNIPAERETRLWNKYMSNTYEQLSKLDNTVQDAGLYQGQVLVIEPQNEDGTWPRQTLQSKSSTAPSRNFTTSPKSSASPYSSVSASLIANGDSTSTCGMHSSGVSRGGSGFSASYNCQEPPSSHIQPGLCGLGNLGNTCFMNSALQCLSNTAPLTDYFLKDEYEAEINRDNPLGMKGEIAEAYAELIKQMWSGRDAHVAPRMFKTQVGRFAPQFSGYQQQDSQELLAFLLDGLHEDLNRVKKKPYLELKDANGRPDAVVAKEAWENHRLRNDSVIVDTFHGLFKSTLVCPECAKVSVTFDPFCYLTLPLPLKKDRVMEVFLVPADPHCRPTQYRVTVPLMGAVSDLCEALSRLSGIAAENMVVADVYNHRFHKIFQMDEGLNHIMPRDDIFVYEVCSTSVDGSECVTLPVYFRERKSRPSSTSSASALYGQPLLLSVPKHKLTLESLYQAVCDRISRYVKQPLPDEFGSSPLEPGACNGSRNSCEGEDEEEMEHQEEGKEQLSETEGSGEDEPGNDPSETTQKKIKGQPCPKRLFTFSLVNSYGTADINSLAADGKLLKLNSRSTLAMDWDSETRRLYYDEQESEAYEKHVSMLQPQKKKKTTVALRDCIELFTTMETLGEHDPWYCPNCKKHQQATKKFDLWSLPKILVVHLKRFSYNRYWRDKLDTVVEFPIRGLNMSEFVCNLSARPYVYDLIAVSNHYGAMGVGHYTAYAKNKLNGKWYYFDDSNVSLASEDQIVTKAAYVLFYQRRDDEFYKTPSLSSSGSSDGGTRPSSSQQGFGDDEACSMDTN
Outline: as §1

Measured: log2 ratio of Biotin-Ahx-Ub-VS probe labelling

USP34, sequence (Q70CQ2 whole entry, the tested form may be a part): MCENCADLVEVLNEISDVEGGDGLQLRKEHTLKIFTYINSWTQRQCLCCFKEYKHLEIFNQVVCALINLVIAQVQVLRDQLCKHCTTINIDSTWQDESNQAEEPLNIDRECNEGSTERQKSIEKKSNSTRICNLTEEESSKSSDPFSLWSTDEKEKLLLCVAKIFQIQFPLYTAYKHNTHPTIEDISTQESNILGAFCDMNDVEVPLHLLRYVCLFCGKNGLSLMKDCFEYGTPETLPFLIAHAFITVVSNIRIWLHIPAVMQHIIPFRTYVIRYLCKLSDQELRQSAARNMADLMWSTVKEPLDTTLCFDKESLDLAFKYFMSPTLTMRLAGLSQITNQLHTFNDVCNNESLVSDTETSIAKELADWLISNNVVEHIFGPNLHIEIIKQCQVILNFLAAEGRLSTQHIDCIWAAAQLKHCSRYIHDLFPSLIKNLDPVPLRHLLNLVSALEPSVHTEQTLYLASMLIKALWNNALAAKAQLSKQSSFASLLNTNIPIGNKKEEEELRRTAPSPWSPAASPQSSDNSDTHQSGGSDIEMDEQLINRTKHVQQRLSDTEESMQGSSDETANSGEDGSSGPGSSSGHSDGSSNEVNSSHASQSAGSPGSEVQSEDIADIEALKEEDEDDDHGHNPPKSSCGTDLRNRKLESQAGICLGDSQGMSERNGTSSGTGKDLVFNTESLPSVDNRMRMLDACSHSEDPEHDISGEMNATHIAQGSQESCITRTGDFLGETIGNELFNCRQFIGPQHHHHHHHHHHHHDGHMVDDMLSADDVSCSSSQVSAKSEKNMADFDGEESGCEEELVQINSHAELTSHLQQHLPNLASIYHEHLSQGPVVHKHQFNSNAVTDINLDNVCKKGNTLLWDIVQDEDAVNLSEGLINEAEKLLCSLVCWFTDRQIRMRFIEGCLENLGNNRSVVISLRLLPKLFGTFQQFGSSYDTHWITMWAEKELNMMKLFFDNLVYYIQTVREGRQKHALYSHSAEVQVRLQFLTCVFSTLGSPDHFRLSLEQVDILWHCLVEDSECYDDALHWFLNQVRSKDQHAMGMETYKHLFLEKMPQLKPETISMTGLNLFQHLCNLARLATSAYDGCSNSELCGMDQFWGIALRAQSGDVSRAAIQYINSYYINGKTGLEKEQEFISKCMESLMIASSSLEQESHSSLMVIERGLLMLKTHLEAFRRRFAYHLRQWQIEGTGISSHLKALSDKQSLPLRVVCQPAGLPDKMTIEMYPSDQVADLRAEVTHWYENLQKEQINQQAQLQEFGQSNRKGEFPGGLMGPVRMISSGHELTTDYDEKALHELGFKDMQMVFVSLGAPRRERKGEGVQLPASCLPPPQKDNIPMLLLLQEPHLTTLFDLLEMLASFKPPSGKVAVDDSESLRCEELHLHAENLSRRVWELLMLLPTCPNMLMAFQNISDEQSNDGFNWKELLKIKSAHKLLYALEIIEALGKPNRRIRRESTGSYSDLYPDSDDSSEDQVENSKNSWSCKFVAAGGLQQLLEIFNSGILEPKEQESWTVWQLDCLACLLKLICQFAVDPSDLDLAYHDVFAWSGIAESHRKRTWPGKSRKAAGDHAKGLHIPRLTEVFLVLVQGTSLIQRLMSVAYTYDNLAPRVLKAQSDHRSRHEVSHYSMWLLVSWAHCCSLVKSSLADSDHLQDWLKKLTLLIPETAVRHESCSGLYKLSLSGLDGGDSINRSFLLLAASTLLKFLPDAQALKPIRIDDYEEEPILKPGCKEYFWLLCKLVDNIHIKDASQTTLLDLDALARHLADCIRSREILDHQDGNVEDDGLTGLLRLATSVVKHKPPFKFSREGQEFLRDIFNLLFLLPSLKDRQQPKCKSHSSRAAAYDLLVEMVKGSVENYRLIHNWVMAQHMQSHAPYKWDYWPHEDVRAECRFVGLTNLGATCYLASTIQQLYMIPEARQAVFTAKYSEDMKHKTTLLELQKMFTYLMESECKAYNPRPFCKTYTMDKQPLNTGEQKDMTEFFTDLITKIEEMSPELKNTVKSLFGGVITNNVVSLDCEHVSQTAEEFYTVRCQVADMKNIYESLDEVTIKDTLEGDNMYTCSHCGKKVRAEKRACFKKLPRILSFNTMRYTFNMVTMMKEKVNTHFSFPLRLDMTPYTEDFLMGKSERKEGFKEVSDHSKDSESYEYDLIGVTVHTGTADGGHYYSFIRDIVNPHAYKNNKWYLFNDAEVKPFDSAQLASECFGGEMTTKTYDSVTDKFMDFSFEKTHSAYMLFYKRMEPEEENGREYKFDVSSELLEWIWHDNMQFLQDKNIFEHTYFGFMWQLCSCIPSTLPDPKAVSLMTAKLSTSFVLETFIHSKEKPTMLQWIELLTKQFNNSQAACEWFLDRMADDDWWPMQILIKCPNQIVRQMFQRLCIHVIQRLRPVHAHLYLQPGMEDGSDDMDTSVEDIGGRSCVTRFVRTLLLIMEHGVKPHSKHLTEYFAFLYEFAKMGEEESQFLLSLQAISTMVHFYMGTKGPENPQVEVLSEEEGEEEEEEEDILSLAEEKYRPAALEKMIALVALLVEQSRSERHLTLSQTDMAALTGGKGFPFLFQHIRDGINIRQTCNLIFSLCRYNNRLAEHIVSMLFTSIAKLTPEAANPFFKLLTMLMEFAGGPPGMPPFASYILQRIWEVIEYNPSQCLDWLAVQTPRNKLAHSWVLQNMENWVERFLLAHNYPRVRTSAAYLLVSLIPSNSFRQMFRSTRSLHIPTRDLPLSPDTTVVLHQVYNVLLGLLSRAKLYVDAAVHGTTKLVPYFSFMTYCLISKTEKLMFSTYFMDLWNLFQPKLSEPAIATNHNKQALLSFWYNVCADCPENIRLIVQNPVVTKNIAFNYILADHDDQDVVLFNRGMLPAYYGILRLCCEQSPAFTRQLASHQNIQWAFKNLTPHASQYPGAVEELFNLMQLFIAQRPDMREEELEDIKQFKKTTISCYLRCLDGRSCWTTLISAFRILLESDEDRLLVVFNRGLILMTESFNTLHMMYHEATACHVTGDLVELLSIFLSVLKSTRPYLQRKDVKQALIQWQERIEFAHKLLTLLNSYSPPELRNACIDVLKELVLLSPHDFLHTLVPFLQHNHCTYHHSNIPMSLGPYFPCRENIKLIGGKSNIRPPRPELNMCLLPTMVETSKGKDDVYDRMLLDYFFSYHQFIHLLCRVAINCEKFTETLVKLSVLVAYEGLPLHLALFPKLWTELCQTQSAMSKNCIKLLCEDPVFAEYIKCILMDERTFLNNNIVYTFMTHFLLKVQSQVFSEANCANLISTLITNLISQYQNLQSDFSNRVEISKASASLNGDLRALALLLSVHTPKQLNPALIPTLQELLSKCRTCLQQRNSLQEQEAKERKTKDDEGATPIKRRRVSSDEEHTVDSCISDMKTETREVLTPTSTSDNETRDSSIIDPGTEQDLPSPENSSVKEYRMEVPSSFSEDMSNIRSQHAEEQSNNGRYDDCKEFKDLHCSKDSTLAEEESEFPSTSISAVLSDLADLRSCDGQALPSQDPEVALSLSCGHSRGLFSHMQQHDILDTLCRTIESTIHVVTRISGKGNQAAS

Cc1cccc(C(CNC(=O)CCl)N2CCOCC2)c1.Cl (stereo not given)
inactive: USP34 -0.0673 | USP36 0.0549 | USP38 -0.0229 | USP39 -0.116 | USP4 -0.165
